According to PubChem BioAssay (NCATS):
Results filed as inconclusive are left out. The source made the active and inactive calls. Calls follow the shape of the full dose curve.

Assay: qHTS assay for small molecule disruptors of the mitochondrial membrane potential - 1 hr assay (AID 651754); also: nearly all actives have a fitted effect of over 35% in size
Conditions: series mostly up to 92.2 µM; ratio change, negative = depolarisation: at the top concentration
Text: National Center for Advancing Translational Sciences [NCATS]
NIH Chemical Genomics Center [NCGC]
National Institutes of Environmental Health Sciences [NIEHS]
National Toxicology Program [NTP]
Mitochondrial membrane potential (MMP), one of the parameters for mitochondrial function, is generated by mitochondrial electron transport chain that creates an electrochemical gradient by a series of redox reactions. This gradient drives the synthesis of ATP, a crucial molecule for various cellular processes. Measuring MMP in living cells is commonly used to assess the effect of chemicals on mitochondrial function. […] The dye accumulates in the mitochondria of healthy cells as aggregates, with red fluorescence. The mitochondrial potential collapses and the dye can no longer accumulate in the mitochondria and remains in the cytoplasm in monomers, with green fluorescence.
2,000 HepG2 cells in 5 uL/well were dispensed into black, clear-bottom 1536-well plates using a Multidrop Combi (Thermo Scientific) dispenser. The assay plates were incubated overnight at 37C to allow cells to attach to the wells, followed by the transfer of 23 nL compound or DMSO vehicle by a pin tool (Kalypsys). The plates were incubated for 1 hr at 37C and 5% CO2, followed by the addition of 5 uL of 2X Mito-MPS dye (BD Biosciences) into each well using Flying Reagent Dispenser (Aurora Discovery) and then following 30 min incubation at 37C. Fluorescence intensity (490nm excitation and 535nm emission for monomers; and 540nm excitation and 590nm emissions for aggregates) was measured using an Envision plate reader.
% is scaled to controls: 0 for no effect and ±100 for the full control effect; potency is read from the fitted curve at half-maximal effect.

| Structure (SMILES) | ratio change, negative = depolarisation | Potency |
| --- | --- | --- |
| Cc1cccc(C)c1 | -4.87% (inactive) |  |
| O=C(O)c1ccc(Cl)c(Cl)c1 | 5.2% (inactive) |  |
| Cc1ccc(C#N)cc1 | 2.41% (inactive) |  |
| Nc1cc(S(=O)(=O)O)ccc1O | -0.207% (inactive) |  |
| CCOCCOCC | 0.0608% (inactive) |  |
| O=[N+]([O-])c1ccc(Cl)cc1Cl | 3.43% (inactive) |  |
| Cc1ccc(CO)cc1 | -2.54% (inactive) |  |
| O=C1OC(=O)c2c(Cl)c(Cl)c(Cl)c(Cl)c21 | -0.83% (inactive) |  |
| CC(=O)OC(C)=O | -2.89% (inactive) |  |
| c1ccc2[nH]cnc2c1 | 1.01% (inactive) |  |
| CC(=O)Nc1ccc(C)cc1 | 1.6% (inactive) |  |
| Nc1cccc(S(=O)(=O)O)c1 | -1.66% (inactive) |  |
| Cc1ccc(S(=O)(=O)NC2CCCCC2)cc1 | -4.49% (inactive) |  |
| c1ccsc1 | -3.02% (inactive) |  |
| O=C(O)CNC(=O)c1ccc(CO)o1 | -1.13% (inactive) |  |
| CC(=O)c1ccccn1 | 1.9% (inactive) |  |
| Cc1c(N)cccc1[N+](=O)[O-] | -11.1% (inactive) |  |
| Cc1cc(C2(c3cc(C)c(O)cc3C)OS(=O)(=O)c3ccccc32)c(C)cc1O | 4.51% (inactive) |  |
| CCNc1cc(O)ccc1C | -3.67% (inactive) |  |
| O=[N+]([O-])c1ccccc1CCO | -6.98% (inactive) |  |

| Structure (SMILES) | ratio change, negative = depolarisation | Potency |
| --- | --- | --- |
| CC(C)=C1CCC(C)CC1=O (stereo not given) | -6.54% (inactive) |  |
| O=C(O[C@@H](C(=O)O)[C@@H](OC(=O)c1ccccc1)C(=O)O)c1ccccc1 | -0.249% (inactive) |  |
| Cc1ccc2oc(=O)ccc2c1 | -0.401% (inactive) |  |
| Cc1ccc(C(C)(C)C)cc1 | -1.95% (inactive) |  |
| CCOc1ccc(NC(C)=O)cc1N | 1.89% (inactive) |  |
| CCCCCCCCCCCCC1CO1 (stereo not given) | 6.35% (inactive) |  |
| C/C=C(/C)C#N | -0.896% (inactive) |  |
| CCC(O)C(C)(C)C (stereo not given) | 4.11% (inactive) |  |
| CC1CCCO1 (stereo not given) | 1.39% (inactive) |  |
| CN(C)CCCCl | 7.36% (inactive) |  |
| O=Cc1ccc(CO)o1 | -17.1% (inactive) |  |
| O=C(Cl)c1cccc([N+](=O)[O-])c1 | 0.475% (inactive) |  |
| O=[N+]([O-])c1cc(C(F)(F)F)ccc1Cl | 1.1% (inactive) |  |
| COc1ccc(N)c(OC)c1 |  | 37.6 µM (active) |
| CCCCCCCCN | 7.4% (inactive) |  |
| CC(=O)c1ccccc1[N+](=O)[O-] | -6.44% (inactive) |  |
| Clc1ccccn1 | 2.97% (inactive) |  |
| Cc1ccccc1Br | 1.1% (inactive) |  |
| OC/C(Br)=C(\Br)CO | -0.198% (inactive) |  |
| CCCCC(C=O)CC (stereo not given) | 0.06% (inactive) |  |
